Results published in PubChem BioAssay.
Activity calls are given as the source filed them.

What was measured:
[1] = system: Plasmodium falciparum Sir2 (PF13_0152, Sir2A); assay: Plasmodium falciparum Sir2A binding compounds – biochemical, small-molecule microarray, 635 nm fluorescence, primary screen (AID 1098); conditions: fluorescence 635 nm, higher = more signal;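 further: score merges spot fluorescence intensity with its signal-to-noise ratio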
[2] = probe aDKK1 binding to arrayed compounds – biochemical, biotinylated probe, 635/667 nm fluorescence, primary screen (AID 1099); conditions: small-molecule microarray, higher = more signal;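 further: score merges 667nm spot fluorescence with signal to noise across triplicate slides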
[3] = probe aCHRDL2 binding to arrayed compounds – biochemical, biotinylated probe, 635/667 nm fluorescence, primary screen (AID 1100); conditions: small-molecule microarray, higher = more signal
[4] = change in splice reporter luminescence, either direction, cell-based, HEK293, spliceosome inhibition project, primary screen (AID 1101); conditions: HEK293 splicing luciferase reporter, 24 h, higher = more signal, called active from +8 up or from −8 down;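 further: HEK293 cells carrying a splicing-competent luciferase reporter gene; test concentration not given here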
[5] = target: Fibroblast growth factor 10 (Homo sapiens) (UniProt O15520); assay: compounds binding fibroblast growth factor 10 – biochemical, small-molecule microarray, 635 nm fluorescence, primary screen (AID 1102); conditions: FGF10 binding, fluorescence 635 nm, higher = more signal
[6] = system: glycogen synthase kinase-3 (GSK3A per assay name; protocol says GSK3B); assay: compounds binding glycogen synthase kinase-3 – biochemical, small-molecule microarray, 635 nm fluorescence, GSK3A, primary screen (AID 1103); conditions: fluorescence 635 nm, higher = more signal; further: the record names both GSK3A and GSK3B
[7] = target: Epidermal growth factor receptor (Homo sapiens) (UniProt P00533); assay: compounds binding epidermal growth factor receptor – biochemical, small-molecule microarray, 635 nm fluorescence, primary screen (AID 1104); conditions: EGFR binding, higher = more signal;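 further: score merges 667 nm emission intensity with spot signal to noise over triplicate slides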
[8] = target: Follistatin-related protein 3 (Homo sapiens) (UniProt O95633); assay: compounds binding follistatin-related protein 3 – biochemical, small-molecule microarray, 635 nm fluorescence, primary screen (AID 1105); conditions: FSTL3 binding, higher = more signal;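 further: score merges emission near 667 nm and signal to noise per printed spot across three slides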
[9] = target: Dickkopf-related protein 1 (Homo sapiens) (UniProt O94907); assay: small molecules binding DKK1 protein – biochemical, small-molecule microarray, 635 nm fluorescence scan, primary screen (AID 1106); conditions: higher = more signal;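 further: score merges emission near 667 nm with signal to noise over three replicate slides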
[10] = system: Inhibin beta A chain (activin A); assay: small molecules binding activin A – biochemical, small-molecule microarray, 635 nm fluorescence scan, primary screen (AID 1107); conditions: INHBA, higher = more signal;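 further: mouse activin A protein probed at 4.33 µg/mL on printed slides; score merges bound-protein fluorescence near 667 nm with spot signal-to-noise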
[11] = system: Human papillomavirus type 1a protein E7 (residues 44-93); assay: small molecules binding HPV E7 44-93 – biochemical, small-molecule microarray, residues 44-93, 635 nm fluorescence, primary screen (AID 1108); conditions: fluorescence 635 nm, higher = more signal;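 further: E7 fragment applied at 1 µg/mL in TBST for 1 h at 4 C; score combines spot fluorescence with its signal to noise ratio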
[12] = hepatitis C replication reporter changes, two-sided – Huh7 cells, luciferase reporter, HCV replication inhibitor project, primary screen (AID 1109); conditions: Huh7 HCV replicon luciferase reporter, 48 h; higher = more signal;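 further: huh7 hepatoma cells harbouring a luciferase neomycin HCV replicon reporter; luciferase luminescence as measure of HCV replicon replication; test concentration not given here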
[13] = target: Left-right determination factor 2 (Homo sapiens) (UniProt O00292); assay: small molecules binding LEFTY2 protein – biochemical, small-molecule microarray, 635 nm fluorescence scan, primary screen (AID 1110); conditions: higher = more signal
[14] = target: Calmodulin-1 (Homo sapiens) (UniProt P0DP23); assay: small molecules binding calmodulin-1 with EGTA – biochemical, small-molecule microarray, Cy5-labelled CALM1, profiling panel (AID 1111); conditions: Cy5-CALM1 binding fluorescence, higher = more signal;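 further: labelled calmodulin applied in Tris saline Tween buffer holding calcium plus EGTA and DTT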
[15] = target: Calmodulin-1 (Homo sapiens) (UniProt P0DP23); assay: small molecules binding Ca-loaded calmodulin-1 – biochemical, small-molecule microarray, Cy5-labelled CALM1, plus calcium, artefact control for SMM control-protein annotation, profiling panel (AID 1112); conditions: Cy5-CALM1 binding fluorescence, higher = more signal;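 further: score merges spot fluorescence with signal to noise from triplicate slides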
[16] = probe aWnt5a binding to arrayed compounds – biochemical, biotinylated probe, 635/667 nm fluorescence, primary screen (AID 1113); conditions: small-molecule microarray, higher = more signal;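 further: score merges 667 nm fluorescence intensity with signal-to-noise per printed feature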
[17] = probe aShh binding to arrayed compounds – biochemical, biotinylated probe, 635/667 nm fluorescence, primary screen (AID 1114); conditions: small-molecule microarray, higher = more signal;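 further: probe is biotin-labelled aShh protein from a stem cell growth factor screen; measures binding of labelled protein to compounds printed on the slide; score merges feature fluorescence at 667 nm with signal-to-noise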
[18] = probe aNog binding to arrayed compounds – biochemical, biotinylated probe, 635/667 nm fluorescence, primary screen (AID 1115); conditions: small-molecule microarray, higher = more signal;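 further: probe is biotinylated aNog protein used at 0.15 µg/mL for 1 h at 4 C; z-score combines 667 nm fluorescence of each spot with its signal to noise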
[19] = target: Torsin-1A-interacting protein 1 (Homo sapiens) (UniProt Q5JTV8); assay: compound microarray binding of lysate hLAP1 – cell lysate, small-molecule microarray, COS7 lysate, 635/667 nm fluorescence, primary screen (AID 1116); conditions: 635 nm fluorescence, higher = more signal
[20] = target: Alpha-bungarotoxin (Bungarus multicinctus) (UniProt P60615); assay: compounds binding labelled alpha-BTX control protein – biochemical, small-molecule microarray, Alexa647 label, 635/667 nm fluorescence, artefact control for SMM control protein annotation, profiling panel (AID 1117); conditions: alpha-BTX-A647 binding fluorescence, higher = more signal
Alpha-bungarotoxin (Bungarus multicinctus), sequence (P60615 whole entry, looked up): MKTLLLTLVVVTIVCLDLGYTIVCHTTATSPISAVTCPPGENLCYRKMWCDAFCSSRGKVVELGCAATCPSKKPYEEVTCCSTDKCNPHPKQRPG

Epidermal growth factor receptor (Homo sapiens), sequence (P00533 whole entry, looked up): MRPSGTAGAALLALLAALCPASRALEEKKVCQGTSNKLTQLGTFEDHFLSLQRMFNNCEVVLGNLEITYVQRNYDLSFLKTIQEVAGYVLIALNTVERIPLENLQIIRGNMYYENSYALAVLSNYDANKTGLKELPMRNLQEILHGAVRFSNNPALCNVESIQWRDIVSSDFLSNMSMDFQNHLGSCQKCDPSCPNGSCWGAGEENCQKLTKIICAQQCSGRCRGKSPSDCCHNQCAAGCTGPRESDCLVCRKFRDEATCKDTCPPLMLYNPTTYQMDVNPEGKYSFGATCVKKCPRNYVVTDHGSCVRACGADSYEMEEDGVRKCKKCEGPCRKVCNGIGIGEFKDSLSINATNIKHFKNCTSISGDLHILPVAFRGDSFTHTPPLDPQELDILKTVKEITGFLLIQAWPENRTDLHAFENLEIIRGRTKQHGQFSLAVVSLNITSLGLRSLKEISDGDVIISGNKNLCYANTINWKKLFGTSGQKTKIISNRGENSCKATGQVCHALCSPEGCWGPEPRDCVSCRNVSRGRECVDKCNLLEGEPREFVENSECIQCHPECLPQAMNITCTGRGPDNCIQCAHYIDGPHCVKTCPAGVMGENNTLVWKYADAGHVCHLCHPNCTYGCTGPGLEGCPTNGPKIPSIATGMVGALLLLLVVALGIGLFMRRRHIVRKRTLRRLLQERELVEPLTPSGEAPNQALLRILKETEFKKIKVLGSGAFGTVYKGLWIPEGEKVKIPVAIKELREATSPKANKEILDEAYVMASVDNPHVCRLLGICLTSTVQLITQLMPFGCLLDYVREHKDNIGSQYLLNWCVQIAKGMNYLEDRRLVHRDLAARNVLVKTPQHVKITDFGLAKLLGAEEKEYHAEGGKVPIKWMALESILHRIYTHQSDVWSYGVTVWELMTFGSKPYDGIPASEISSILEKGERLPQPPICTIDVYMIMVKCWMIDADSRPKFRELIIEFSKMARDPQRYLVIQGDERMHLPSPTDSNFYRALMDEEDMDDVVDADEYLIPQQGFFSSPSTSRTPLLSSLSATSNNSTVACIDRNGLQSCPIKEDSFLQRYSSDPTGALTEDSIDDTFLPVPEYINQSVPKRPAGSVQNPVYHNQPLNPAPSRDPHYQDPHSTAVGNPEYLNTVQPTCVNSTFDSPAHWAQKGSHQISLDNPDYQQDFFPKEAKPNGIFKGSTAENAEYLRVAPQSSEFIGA
Torsin-1A-interacting protein 1 (Homo sapiens), sequence (Q5JTV8 whole entry, looked up): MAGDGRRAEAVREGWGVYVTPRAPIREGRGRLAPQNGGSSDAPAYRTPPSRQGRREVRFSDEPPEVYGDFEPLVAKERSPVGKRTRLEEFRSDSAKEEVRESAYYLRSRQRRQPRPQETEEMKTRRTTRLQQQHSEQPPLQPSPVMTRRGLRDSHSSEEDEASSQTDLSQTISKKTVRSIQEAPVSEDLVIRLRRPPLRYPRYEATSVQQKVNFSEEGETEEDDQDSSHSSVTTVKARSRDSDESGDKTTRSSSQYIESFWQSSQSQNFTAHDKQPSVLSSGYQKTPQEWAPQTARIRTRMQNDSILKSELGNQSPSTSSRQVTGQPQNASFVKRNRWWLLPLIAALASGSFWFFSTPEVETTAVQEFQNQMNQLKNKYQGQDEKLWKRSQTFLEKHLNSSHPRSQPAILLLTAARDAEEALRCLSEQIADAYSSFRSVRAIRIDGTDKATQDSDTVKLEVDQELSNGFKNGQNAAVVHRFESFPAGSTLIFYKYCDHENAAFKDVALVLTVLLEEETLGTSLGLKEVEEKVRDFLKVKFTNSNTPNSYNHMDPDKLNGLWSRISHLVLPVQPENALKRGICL
Dickkopf-related protein 1 (Homo sapiens), sequence (O94907 whole entry, looked up): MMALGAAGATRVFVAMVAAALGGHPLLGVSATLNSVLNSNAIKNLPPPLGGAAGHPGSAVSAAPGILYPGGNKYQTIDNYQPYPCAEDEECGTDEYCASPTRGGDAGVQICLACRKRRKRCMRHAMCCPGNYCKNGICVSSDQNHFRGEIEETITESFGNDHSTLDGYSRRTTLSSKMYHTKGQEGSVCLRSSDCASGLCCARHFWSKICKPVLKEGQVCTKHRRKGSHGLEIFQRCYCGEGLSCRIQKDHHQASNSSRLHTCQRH
Left-right determination factor 2 (Homo sapiens), sequence (O00292 whole entry, looked up): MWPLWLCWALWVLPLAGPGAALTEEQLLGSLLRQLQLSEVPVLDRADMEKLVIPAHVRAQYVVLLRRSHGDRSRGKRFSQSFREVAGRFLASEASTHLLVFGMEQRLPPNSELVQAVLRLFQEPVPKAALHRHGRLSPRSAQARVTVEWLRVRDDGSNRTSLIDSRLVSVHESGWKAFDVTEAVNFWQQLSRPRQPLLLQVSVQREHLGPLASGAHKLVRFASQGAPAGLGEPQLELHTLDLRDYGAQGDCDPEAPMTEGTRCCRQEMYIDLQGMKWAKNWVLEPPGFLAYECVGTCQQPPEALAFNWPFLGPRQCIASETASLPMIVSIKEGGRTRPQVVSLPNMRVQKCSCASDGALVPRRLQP
Follistatin-related protein 3 (Homo sapiens), sequence (O95633 whole entry, looked up): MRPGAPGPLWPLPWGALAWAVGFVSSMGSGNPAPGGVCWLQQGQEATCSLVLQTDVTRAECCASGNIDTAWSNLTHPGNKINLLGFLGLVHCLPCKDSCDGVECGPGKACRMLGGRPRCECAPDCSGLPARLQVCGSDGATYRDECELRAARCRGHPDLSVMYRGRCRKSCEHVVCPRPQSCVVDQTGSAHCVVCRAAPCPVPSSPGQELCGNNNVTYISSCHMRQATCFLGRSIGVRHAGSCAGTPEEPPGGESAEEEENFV
Fibroblast growth factor 10 (Homo sapiens), sequence (O15520 whole entry, looked up): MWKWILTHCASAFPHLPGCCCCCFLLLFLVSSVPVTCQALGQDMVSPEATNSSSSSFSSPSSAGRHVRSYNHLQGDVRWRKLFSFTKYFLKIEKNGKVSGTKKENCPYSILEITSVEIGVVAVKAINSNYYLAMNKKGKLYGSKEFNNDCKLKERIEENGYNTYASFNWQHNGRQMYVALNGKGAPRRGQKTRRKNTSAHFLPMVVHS

SMILES	composite z-score [1]	composite z-score [2]	composite z-score [3]	z-score [4]	composite z-score [5]	composite z-score [6]	composite z-score [7]	composite z-score [8]	composite z-score [9]	composite z-score [10]	composite z-score [11]	z-score [12]	composite z-score [13]	composite z-score [14]	composite z-score [15]	composite z-score [16]	composite z-score [17]	composite z-score [18]	composite z-score [19]	composite z-score [20]
Cc1ccc(S[C@]2(C(=O)NCCN3CCOCC3)CC(=O)N(Cc3ccccc3C(F)(F)F)[C@@H]2c2ccc(CO)cc2I)cc1	1.3	-0.102	0.93	-1.55 (inactive)	-0.973	-0.728	-0.842	-1.13	-1.15	0.446	0.323	-1.64	-1.49	-0.69	0.116	-0.0792	-0.0866	0.0331	-0.0897	-0.529
COC(=O)C1(Cc2ccccc2)C=C2C(=C(c3ccccc3)C(=O)C2C)CN1 (stereo not given)	-0.208	1.88	1.39	0.388 (inactive)	1.03	-0.731	-0.544	-0.147	-0.89	1.69	-0.964	-1.53	-0.871	0.648	1.18	1.11	2.71	1.05	1.22	0.0329
COc1cc2c(cc1OC)CN(C(=O)[C@H]1[C@@H]3C(=O)O[C@@H](c4ccccc4)[C@@H](c4ccccc4)N3[C@@H](c3ccc(OCCO)cc3)[C@]13C(=O)Nc1ccc(C#CC4(O)CCCCCC4)cc13)CC2	1.09	1.59	0.623	0.415 (inactive)	1.12	1.31	1.02	1.33	1.31	1.07	1.43	-1.33	1.15	0.91	0.765	-0.236	-0.882	1.72	0.964	0.691
O=C1NC(=O)C2C1C=CC(C(O)c1cc(C(F)(F)F)cc(C(F)(F)F)c1)N2Nc1ccc(Cl)cc1Cl (stereo not given)	0.314	0.853	0.824	0.916 (inactive)	0.336	-0.514	-0.66	-0.0146	-0.953	0.701	-0.158	-0.99	-0.256	1.91	1.29	-0.0405	0.431	0.676	1.86	0.526
COC(=O)[C@H](Cc1ccccc1)N1CC(/C=C/C2CC2)=C[C@@H]1[C@@H](O)Cc1ccccc1	1.01	0.0175	-0.276	3.96 (inactive)	1.47	0.837	0.688	1.4	1.2	0.142	1.31	-1.33	1.04	0.48	-0.513	0.0079	-0.0035	0.131	0.0412	0.737
C=C(CCCC)C(=O)CC[C@@H](OC(=O)c1ccccc1-c1ccccc1C(=O)O)c1cccc(OCCO)c1	1.13	-0.302	-0.353	2.89 (inactive)	0.946	0.297	-0.0833	0.556	0.339	1.2	0.834	-4.38	0.373	-0.826	-0.973	-0.148	-0.0709	0.468	2.19	-0.14
CCOC(=O)C[C@H]1[C@H](OC(=O)c2ccccc2-c2ccccc2)[C@@H](NC(=O)CC(C)C)c2cc(OCCCO)ccc2N1C(=O)c1ccc2ccccc2n1	0.74	-0.0242	-0.187	-0.263 (inactive)	0.513	0.561	0.159	0.368	0.45	1.08	0.046	-0.578	0.186	0.844	-0.456	-0.124	-0.0769	-0.134	0.171	0.719
C=CC1c2cc(O)c(OC)cc2CCN1Cc1sc2ccccc2c1Cl (stereo not given)	1.29	0.284	1.25	-1.4 (inactive)	0.504	0.112	-0.163	0.847	0.153	1.55	1.38	-1.78	0.0792	0.248	0.237	-0.107	0.0796	-0.0132	0.47	1.47
O=C1c2ccccc2[C@](Cc2ccccc2I)(C(=O)NCc2ccccc2)[C@H](c2ccc(CO)cc2)N1C1CCCCC1	0.851	0.969	0.357	-0.216 (inactive)	1.37	1.08	0.228	1.08	0.837	0.958	1.4	-1.93	0.835	1.28	1.08	-0.0691	0.217	0.347	0.616	0.705
CN(C)CCCNC(=O)[C@@]1(c2ccc([N+](=O)[O-])cc2)CC(=O)N(CC23CC4CC(CC(C4)C2)C3)[C@@H]1c1ccc(CO)cc1	1.72	0.774	0.811	-0.102 (inactive)	0.239	1.32	0.201	0.996	0.54	1.14	1.23	-3.26	0.364	1.43	0.398	0.249	0.806	2.24	2.35	1.83
O=C(CS)NCCCCCCNC(=O)[C@H]1C[C@H]2C(=O)N[C@@H](Cc3ccccc3)C(=O)N2[C@H]1c1cccc(OCCO)c1	1.62	-0.0581	0.232	0.479 (inactive)	1.51	1.25	1.39	1.52	1.34	0.68	1.37	-0.963	1.23	1.79	0.0164	0.0066	0.676	0.897	1.38	2.44
